Screening data as filed in PubChem.
Sampled rows, rich in hits. Any-hit rate of the full collection: about 11%.
HP1b chromo inh – HP1-beta chromodomain-methylated histone interaction inhibition | P83916 | AlphaScreen HP1-beta / biotin-H3K9me3 peptide binding | Potency, µM (highest dose often 114 µM), hits mostly inhibitors | 0.56% of 390,000 active | AID 540317; also: nearly all actives have a fitted effect of over 70% in size
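AlphaScreen: HP1-beta (50 nM) preformed 30 min with biotin-H3(1-18)K9me3 peptide (50 nM) in PBS pH 7.4, 0.01% Tween-20. Compound added for 30 min at RT, then streptavidin donor/nickel chelate acceptor beads (10 ug/mL) for 30 min.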
BAZ2B block – blocks human BAZ2B; Q9UIF8; AlphaScreen BAZ2B-H3K14Ac peptide displacement; Potency, µM (series often up to 114 µM), usual class: inhibitors; 4.4% of 360,000 active; also: nearly all actives have a fitted effect of over 60% in size
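Protein-peptide AlphaScreen: BAZ2B 50 nM, b-H3K14Ac 50 nM, 1x PBS pH 7.4 + 0.01% Tween-20. Preincubation 30 min RT; cpd 30 min RT (top 110 uM); beads 20 min RT, light-protected.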
G9a inh – inhibitors of human histone lysine methyltransferase G9a | 8.8% of 350,000 active | Potency, µM (top dose mostly 102 µM), hits mostly inhibitors | Q96KQ7 | G9a H3K9 monomethylation, AlphaScreen, 2 h; also: nearly all actives have a fitted effect of over 75% in size
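Using a bead-based AlphaScreen, monomethylated H3K9 product from 2 h room-temperature reactions (G9a 20 nM, peptide 500 nM, SAM 20 uM) was detected with 0.5 ug/mL rabbit anti-H3K9me1 antibody.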
L3MBTL1 inh – blocks human L3MBTL1; AlphaScreen L3MBTL1–H3K9me1 peptide binding; Potency, µM (top dose mostly 57.1 µM), actives largely listed as inhibitors; Q9Y468; 0.66% of 230,000 active; also: nearly all actives have a fitted effect of over 60% in size
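First, the protein-peptide complex forms for 30 min at room temperature (L3MBTL1 50 nM, biotinylated H3K9me1 peptide 75 nM). Next, compounds are pin-transferred and incubated 30 min. Finally, AlphaScreen beads are added and read after 30 min.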
PI5P4Ka inh – inhibitors of human PI5P4K alpha | PI5P4Kalpha enzyme, ADP-Glo luminescence, 60 min; hits give low values | 1.2% of 330,000 active | P48426 | max response, %; active = max response of -50% or lower; inconclusive = between -30% and -50%; inactive = -30% or higher; also: value at the top dose of about 77 µM
Target sequence (P48426 whole entry, looked up): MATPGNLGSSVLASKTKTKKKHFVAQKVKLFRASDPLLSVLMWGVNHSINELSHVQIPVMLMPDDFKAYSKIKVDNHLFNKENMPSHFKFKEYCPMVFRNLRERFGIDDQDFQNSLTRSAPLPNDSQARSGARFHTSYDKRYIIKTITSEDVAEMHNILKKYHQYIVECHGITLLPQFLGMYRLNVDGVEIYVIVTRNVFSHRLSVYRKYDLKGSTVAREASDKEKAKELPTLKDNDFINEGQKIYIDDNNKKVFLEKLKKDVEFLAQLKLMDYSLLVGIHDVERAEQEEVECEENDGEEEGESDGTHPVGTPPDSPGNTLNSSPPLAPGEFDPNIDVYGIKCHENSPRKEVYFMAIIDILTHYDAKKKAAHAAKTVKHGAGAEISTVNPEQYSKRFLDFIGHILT
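ADP-Glo luminescence end-point read after a 60 min room-temperature kinase reaction of PI5P4Kalpha plus substrate, initiated with ATP at 5 microM final. Buffer: 0.038 M HEPES pH 7.4, EGTA, 0.1% CHAPS, 5% DMSO.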
JMJD2A Tudor – inhibitors of human JMJD2A Tudor domain; 4.4% of 390,000 active; AlphaScreen JMJD2A-Tudor / H3K4me3 peptide binding; Potency, µM (top dose mostly 114 µM), most hits filed as inhibitors; also: nearly all actives have a fitted effect of over 50% in size
Each line names hits and unclear results; the compound was inactive in the other large screens. Unless noted, calls follow the shape of the dose curve; as a rule, active = well fitted inhibition curve with a large enough effect; inconclusive = small, poorly fitted or top-dose-only effect; inactive = no such curve, though single readings can be large or run the other way.

COc1ccc(Cn2cc(C(=O)c3ccc(Cl)cc3)c(=O)c3cc4c(cc32)OCO4)cc1	none (no result: L3MBTL1 inh, PI5P4Ka inh)
CCN(C(=O)CSc1nnc(COc2ccccc2F)n1N)C1CCS(=O)(=O)C1 (centres undefined)	none (no result: L3MBTL1 inh)
COc1ccccc1N1CC(C)(C)C(=O)N(C(=O)c2ccc(Cl)cc2)C1=S	G9a inh 39.8µM, JMJD2A Tudor inconclusive
O=C(NCCOc1ccccc1)c1ncn[nH]1	BAZ2B block 50µM, G9a inh inconclusive, JMJD2A Tudor 40µM (no result: PI5P4Ka inh)
O=C(Nc1cccc(Cl)c1Cl)Nn1cnnc1	none (no result: G9a inh, L3MBTL1 inh)
Cc1ccc(-c2nc3scc(CCNS(=O)(=O)c4c(C)noc4C)n3n2)cc1	none (no result: L3MBTL1 inh, PI5P4Ka inh)
COc1ccc(OC)c(CNC(=O)c2ccc(NC(=O)c3nsc4ccccc34)cc2)c1	none (no result: L3MBTL1 inh, PI5P4Ka inh)
Brc1ccc2c(c1)C(c1cccs1)=NNC(c1cccnc1)=N2	none
CCOc1ccc(-c2cnc(NCc3cccc4ccccc34)n2CCOC)cc1	HP1b chromo inh inconclusive, BAZ2B block 39.8µM, JMJD2A Tudor 14.1µM (no result: G9a inh)
CCn1c(-c2ccccc2)c[nH]c1=S	HP1b chromo inh inconclusive, G9a inh inconclusive, JMJD2A Tudor 8.91µM
CCOC(=O)c1sc(N2N=C(C)C(N=Nc3cccc(C)c3)C2=O)nc1C (centres undefined)	G9a inh 50µM, PI5P4Ka inh inconclusive (no result: L3MBTL1 inh)
Cc1cc(C)nc(/N=C(\NC(=O)C(C)(C)C)Nc2ccc(F)cc2)n1	G9a inh 44.7µM
Cc1ccc(NS(=O)(=O)c2ccc(OCC(=O)NCC3CCCO3)cc2)cc1 (centres undefined)	JMJD2A Tudor 50µM
CC(=O)Nc1n[nH]c(=S)s1	HP1b chromo inh inconclusive, PI5P4Ka inh -85.7, JMJD2A Tudor 5.01µM (no result: BAZ2B block, G9a inh, L3MBTL1 inh)
O=C(Cn1cnc([N+](=O)[O-])c1)NCc1ccc(F)cc1	none (no result: G9a inh)
CCc1ccc(N/C(=N/c2nc(C)cc(C)n2)NC(C)=O)cc1	none (no result: L3MBTL1 inh)
Cc1ccc(C)c(N2CCN(C(=O)C3CCN(C(=O)c4cc5sccc5n4C)CC3)CC2)c1	BAZ2B block 25µM, G9a inh inconclusive, JMJD2A Tudor inconclusive (no result: L3MBTL1 inh, PI5P4Ka inh)
COc1ccc(NC2CCCN(C(=O)c3cccc(N4CCNC4=O)c3)C2)cc1 (centres undefined)	G9a inh 40µM (no result: L3MBTL1 inh)
Cc1c(C)n(Cc2ccc(F)cc2)c2ccc(C(=O)NCCN3CCOCC3)cc12	BAZ2B block 50µM, G9a inh 50µM, JMJD2A Tudor inconclusive (no result: L3MBTL1 inh)
CCCCOCCCNCc1cccn1CCN1CCOCC1	G9a inh inconclusive, JMJD2A Tudor 7.9µM
NC(=O)CC(NC(=O)Cc1cccc2ccccc12)c1ccc(N2CCC(N3CCCCC3)CC2)c([N+](=O)[O-])c1 (centres undefined)	none (no result: G9a inh)
CCCNC(=O)c1nn2c(C(F)(F)F)cc(-c3ccccc3)nc2c1Cl	none
COc1cc(CNC(=O)c2ccc3c(c2)N(C)C(=O)C2CCCCN32)cc(OC)c1OC (centres undefined)	none (no result: L3MBTL1 inh, PI5P4Ka inh)
CC(C)Cc1ccc(S(=O)(=O)Nc2cccnc2)cc1	none
N#C/C(=C\c1ccc(Cl)cc1)c1nc(-c2cc3c(ccc4ccccc43)oc2=O)cs1	none (no result: L3MBTL1 inh, PI5P4Ka inh)
Clc1ccc2nc(-c3ccc(Br)s3)cn2c1	G9a inh 50µM (no result: PI5P4Ka inh)
Cc1cccc(-n2ncc(C(=O)N3CCN(C4CCCCC4)CC3)c2C2CCN(C(=O)OC(C)(C)C)CC2)c1	none (no result: L3MBTL1 inh, PI5P4Ka inh)
CC1CC(C)CN(C(=O)c2ccc3c(c2NCCO)C(=O)c2ccccc2C3=O)C1 (centres undefined)	HP1b chromo inh 45µM, BAZ2B block inconclusive, G9a inh 28µM, JMJD2A Tudor 14µM (no result: L3MBTL1 inh)
Cc1ccc(C(c2nnnn2Cc2cccs2)N2CCN(C(=O)c3ccco3)CC2)cc1 (centres undefined)	BAZ2B block inconclusive, G9a inh 40µM, JMJD2A Tudor inconclusive
